A number with no mark means an inactive call. How the calls were made is not given here.
Test system: Aerobactin synthetase IucA (Klebsiella pneumoniae hvKP1)
Test: IucA enzyme inhibition, primary screen, biochemical, Spectrum library (AID 1346200);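 further: 100% = wells without compound and 0% = wells lacking enzyme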
Settings: malachite green pyrophosphate, A620, at 8 µM, hits give low values

Compound	activity remaining [%]
O=c1c(-c2ccccc2)coc2cc(O)cc(O)c12	109
C/C=C(/C(=C/C)c1ccc(O)cc1)c1ccc(O)cc1	115
O=c1[nH]c(=O)n(C2C[C@H](O)[C@@H](CO)O2)cc1C(F)(F)F (stereo partly specified)	108
CC1(C)C=Cc2c(cc3occ(-c4ccc5c(c4)OCO5)c(=O)c3c2O)O1	118
O=c1c(O)c(-c2ccccc2)oc2ccc3occc3c12	104
Cc1cc(NC(=O)C2=C(O)c3ccccc3S(=O)(=O)N2C)no1	94.1
O=C(O)C1=C(CSc2nnnn2CS(=O)(=O)O)CS[C@@H]2C(NC(=O)[C@H](O)c3ccccc3)C(=O)N12 (stereo partly specified)	116
CC12CCC3C(=CCc4cc(O)ccc43)C1CCC2=O (stereo unspecified)	108
C=CCSCC=C	109
CC1(O)CC2C(CC1O)C2(C)C (stereo unspecified)	125
COc1ccc2c(c1)OCC(Cc1ccc(OC)c(OC(C)=O)c1)C2=O (stereo unspecified)	113
O=c1c(O)cccc2cc(O)c(O)c(O)c12	107
CC1CC2C3CCC4=CC(=O)C=C[C@]4(C)[C@@]3(F)[C@@H](O)C[C@]2(C)[C@@]1(O)C(=O)CO (stereo partly specified)	117
C=C1CCC(OC(C)=O)/C(C)=C/C[C@@H]2[C@@H]1CC2(C)C (stereo partly specified)	103
CC[C@]12C=CCN3CC[C@@]4(c5ccc(OC)cc5N(C)C4[C@@](O)(C(=O)OC)[C@@H]1OC(C)=O)[C@@H]32 (stereo partly specified)	112
CC(=O)O[C@H]1C[C@@H](OC(C)=O)C(C)(C)C2CC(=O)[C@]3(C)C(CC[C@@]4(C)[C@H](c5ccoc5)OC(=O)[C@H]5O[C@]543)[C@]21C (stereo partly specified)	107

From PubChem BioAssay
